In PubChem BioAssay (NCATS):
“And” between values parts separate entries of the source, which are not always exact repeats. Equal entries are not always repeated. Records with an inconclusive call do not appear. Entries that show only a call come without a potency. The source made the active and inactive calls. Unless noted, calls follow the shape of the dose curve; as a rule, active = well fitted curve in the direction sought with a large enough effect; inconclusive = small, poorly fitted or top-dose-only effect, or another doubt; inactive = no such curve, though single readings can be large; an effect the other way counts as inactive or inconclusive.

Tests used:
[1] = qHTS Screen of the MIPE 4.0 Collection Against Ewings Sarcoma (TC32) (AID 1259256); also: nearly all actives have a fitted effect of over 45% in size
Method in brief: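 Dose series incubated 48 h with cells in RPMI plus 5% FBS, glutamine and penicillin/streptomycin; cell viability then quantified via CellTiter-Glo.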

[2] = P-glycoprotein substrates identified in KB-8-5-11 adenocarcinoma cell line, qHTS therapeutic library screen (AID 1346987); also: nearly all actives have a fitted effect of over 65% in size
Method in brief: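 KB-8-5-11: colchicine-selected sub-line of KB-3-1 over-expressing P-gp; assay medium lacked colchicine. 72 h drug exposure at 37 degree C, CellTiter-Glo.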

[3] = NS1 protein of Zika virus - qHTS assay to identify small molecule inhibitors in human HEK 293 cells (AID 1347053); also: nearly all actives have a fitted effect of over 55% in size
Method in brief: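 HEK 293 cells, seeded 20 h at 37 C, were pretreated with compound 1 h, then infected with ZIKV MR766 (MOI = 0.5) for 24 h. NS1 was read by TR-FRET with two anti-NS1 antibodies, normalized to uninfected and infected wells.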

[4] = qHTS for Inhibitors of the Functional Ribonucleoprotein Complex (vRNP) of Lassa (LASV) Arenavirus: LASV Primary Screen - GLuc reporter signal (AID 1347082; calls by dose curve; tested in HEK293 reporter line; also: nearly all actives have a fitted effect of over 60% in size)
Potency is read from the fitted curve at half-maximal effect.

Row | Structure (SMILES) | Potency [1] | Potency [2] | Potency [3] | Potency [4]
1 | CCCC[N+]1(C)[C@H]2CC(OC(=O)[C@H](CO)c3ccccc3)C[C@H]1[C@H]1O[C@H]12 (stereo partly specified) | inactive | inactive | inactive | inactive
2 | O=C(Nc1ccncc1)C(=O)c1cn(Cc2ccc(Cl)cc2)c2ccccc12 | inactive | 33.2 nM (active) | 9.3 nM (active) | inactive
3 | CC1(N2CCC(n3c([C@@H]4CCCNC4)nc4ccccc43)CC2)CCCCCCC1 | 9350 nM (active) | 23.5 µM (active) and 20.6 µM (active) | 20900 nM (active) | inactive
4 | C[C@@H]1O[C@@H](O[C@@H]2C=C3CC[C@@H]4[C@@H](CC[C@]5(C)[C@H](c6ccc(=O)oc6)CC[C@@]45O)[C@@]3(C)CC2)[C@H](O)[C@H](O)[C@H]1O | 23.5 nM (active) | 20.9 nM (active) | 11.8 nM (active) | 68.5 nM (active)
5 | CCN1CCN(C(=O)Cc2ccc(Nc3ncc(F)c(Nc4ccc(C(=O)Nc5ccccc5Cl)cc4)n3)cc2)CC1 | 4180 nM (active) | 2.96 µM (active) and 1.16 µM (active) | 11800 nM (active) | inactive
6 | C[C@]12CC[C@H](O)CC1=CC[C@H]1[C@H]3CCC(=O)[C@@]3(C)CC[C@@H]12 | 16600 nM (active) | inactive |  | inactive
7 | C[C@H]1CCCC=CC2C[C@H](O)C[C@@H]2[C@H](O)C=CC(=O)O1 (stereo partly specified) | inactive | 1 nM (active) | inactive | 27.3 nM (active)
8 | CN[C@@H]1Cc2cccc3[nH]c(=O)n(c23)C1 | inactive | inactive | inactive | inactive
